The results in this text go back to PubChem BioAssay.

Test [1] is described as follows: antimalarial activity against Dd2 strain (AID 2302;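 active = growth inhibition above 50% at the single 2 µM test dose, taken to imply half-maximal potency below 2 µM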;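 note: 0% = DMSO untreated growth and 100% = chloroquine plus artemisinin killed control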). The settings on record: P. falciparum Dd2 in RBCs, LDH growth readout, 72 h; at 2 µM; hits give high values.
A short description of test [2]: HepG2 cytotoxicity, primary screen, cytotoxicity control for P. falciparum antimalarial project, cell-based, ATP luminescence (AID 2303;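 active = inhibition above 50%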;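 note: 0% = DMSO wells and 100% = digitonin-killed cells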). The conditions noted are these: HepG2 viability, 24-48 h, at 10 µM, hits give high values.
Test [3] deals with L-lactate dehydrogenase (Plasmodium falciparum (isolate CDC / Honduras)) (UniProt Q27743). The test is described as follows: PfLDH activity inhibition – cell lysate, 3D7 strain, counter-screen for P. falciparum growth inhibition project (AID 2304).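 Note: 0% = vehicle and 100% = reference inhibitor.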 The conditions noted are these: P. falciparum 3D7 crude extract, LDH APAD/NBT absorbance; at 2 µM; hits give high values. A general note: A counterscreen serves to expose hits that act by an unwanted route or on another target.

The nature of test [4]: inhibition of 3D7 malaria parasite growth – strain 3D7 (AID 2306).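 Note: 0% = DMSO wells and 100% = chloroquine plus artemisinin control wells.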 The settings on record: P. falciparum 3D7 erythrocytic growth, LDH absorbance, 72 h; at 2 µM; hits give high values.
Test [5] concerns the target Calcium-dependent protein kinase 1 (Plasmodium falciparum (isolate 3D7)) (UniProt P62344). The test is described as follows: PfCDPK1 kinase inhibitors, biochemical, TCAMS library (AID 1159585; cut-off not given, nearly all actives have IC50 up to about 0.98 µM;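 note: inhibitors leave more ATP so luminescence rises with inhibition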). The settings on record: recombinant PfCDPK1, Kinase-Glo ATP depletion luminescence. On the technique in general: Kinase-Glo measures the ATP left after a reaction by luminescence.

Test [6] has as its target Plasmodium falciparum protein kinase 6 (PK6, PF3D7_1337100) (UniProt Q8IDW1). Description: PfPK6 kinase inhibitors, biochemical, TCAMS library (AID 1159586). The settings on record: recombinant PfPK6, Kinase-Glo ATP depletion luminescence.
In test [7] the target is Protein kinase 7 (PK7), Plasmodium falciparum 3D7 (PF3D7_0213400) (UniProt Q7YTF7). The test is described as follows: inhibition of Plasmodium PK7 catalytic activity – biochemical, TCAMS antimalarial set, Kinase-Glo luminescence (AID 1159587). The conditions noted are these: recombinant PfPK7, Kinase-Glo ATP depletion luminescence.
Test [8] has as its target Calcium-dependent protein kinase 4 (Plasmodium falciparum (isolate 3D7)) (UniProt Q8IBS5). Description: PfCDPK4 kinase inhibitors, biochemical, TCAMS library (AID 1159588; cut-off not given, nearly all actives have IC50 up to about 0.91 µM). The conditions noted are these: recombinant PfCDPK4, Kinase-Glo ATP depletion luminescence.

Molecules are shown by their SMILES. Unmarked numbers belong to inactive results. For some of these results: Results with a measured potency or affinity are listed apart. Calls of active or inactive are those of the source. Unless noted, the rule behind the calls is not given here.

By inhibition is commonly meant the relative decrease from the control value, in per cent.

Calcium-dependent protein kinase 4 (Plasmodium falciparum (isolate 3D7)), sequence (Q8IBS5 whole entry, looked up): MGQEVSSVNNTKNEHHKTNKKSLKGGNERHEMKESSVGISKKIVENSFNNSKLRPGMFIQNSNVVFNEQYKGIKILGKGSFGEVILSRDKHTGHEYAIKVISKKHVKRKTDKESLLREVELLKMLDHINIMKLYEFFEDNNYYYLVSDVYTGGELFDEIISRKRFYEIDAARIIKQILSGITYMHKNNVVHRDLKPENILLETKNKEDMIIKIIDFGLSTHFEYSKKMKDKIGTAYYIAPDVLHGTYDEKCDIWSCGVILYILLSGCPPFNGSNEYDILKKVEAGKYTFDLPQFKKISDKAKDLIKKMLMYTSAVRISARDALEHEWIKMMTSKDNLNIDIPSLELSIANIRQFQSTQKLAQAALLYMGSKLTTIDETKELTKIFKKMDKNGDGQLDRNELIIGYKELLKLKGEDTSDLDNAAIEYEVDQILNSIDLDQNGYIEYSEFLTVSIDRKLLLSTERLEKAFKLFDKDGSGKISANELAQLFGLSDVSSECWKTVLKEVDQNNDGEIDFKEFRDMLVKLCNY
Protein kinase 7 (PK7), Plasmodium falciparum 3D7 (PF3D7_0213400), sequence (Q7YTF7 1-343): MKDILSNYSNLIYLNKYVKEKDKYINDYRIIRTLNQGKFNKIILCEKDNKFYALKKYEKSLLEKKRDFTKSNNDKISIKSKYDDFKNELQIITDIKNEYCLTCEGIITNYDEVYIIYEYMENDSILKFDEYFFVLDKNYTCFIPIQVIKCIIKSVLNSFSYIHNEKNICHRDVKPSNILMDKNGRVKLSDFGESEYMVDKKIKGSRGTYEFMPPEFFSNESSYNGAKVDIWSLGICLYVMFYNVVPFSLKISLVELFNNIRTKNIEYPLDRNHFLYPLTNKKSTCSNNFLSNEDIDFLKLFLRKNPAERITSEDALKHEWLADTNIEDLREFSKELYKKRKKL
L-lactate dehydrogenase (Plasmodium falciparum (isolate CDC / Honduras)), sequence (Q27743 whole entry, looked up): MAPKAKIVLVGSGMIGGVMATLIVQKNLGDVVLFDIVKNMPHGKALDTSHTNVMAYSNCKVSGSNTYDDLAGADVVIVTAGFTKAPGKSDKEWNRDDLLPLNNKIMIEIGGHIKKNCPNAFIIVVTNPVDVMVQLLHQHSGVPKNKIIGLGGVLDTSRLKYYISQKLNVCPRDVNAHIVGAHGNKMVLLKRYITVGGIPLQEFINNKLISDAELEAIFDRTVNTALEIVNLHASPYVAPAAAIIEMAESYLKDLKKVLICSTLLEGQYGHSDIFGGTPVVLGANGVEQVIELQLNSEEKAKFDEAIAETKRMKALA
Calcium-dependent protein kinase 1 (Plasmodium falciparum (isolate 3D7)), sequence (P62344 whole entry, looked up): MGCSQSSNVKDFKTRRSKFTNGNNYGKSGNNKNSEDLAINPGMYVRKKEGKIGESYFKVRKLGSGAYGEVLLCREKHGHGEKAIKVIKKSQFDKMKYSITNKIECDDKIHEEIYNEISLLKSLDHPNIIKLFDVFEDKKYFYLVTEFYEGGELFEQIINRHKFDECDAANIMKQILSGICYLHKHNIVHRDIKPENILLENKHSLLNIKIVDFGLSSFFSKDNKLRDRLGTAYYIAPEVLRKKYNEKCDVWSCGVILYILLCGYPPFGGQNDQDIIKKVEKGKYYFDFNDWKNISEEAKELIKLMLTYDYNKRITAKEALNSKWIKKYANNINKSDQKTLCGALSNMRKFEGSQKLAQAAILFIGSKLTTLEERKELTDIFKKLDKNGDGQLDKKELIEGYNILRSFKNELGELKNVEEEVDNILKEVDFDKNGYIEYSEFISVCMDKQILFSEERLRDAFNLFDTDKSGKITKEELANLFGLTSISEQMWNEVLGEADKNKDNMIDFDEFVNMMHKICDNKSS
Plasmodium falciparum protein kinase 6 (PK6, PF3D7_1337100), sequence (Q8IDW1 1-305): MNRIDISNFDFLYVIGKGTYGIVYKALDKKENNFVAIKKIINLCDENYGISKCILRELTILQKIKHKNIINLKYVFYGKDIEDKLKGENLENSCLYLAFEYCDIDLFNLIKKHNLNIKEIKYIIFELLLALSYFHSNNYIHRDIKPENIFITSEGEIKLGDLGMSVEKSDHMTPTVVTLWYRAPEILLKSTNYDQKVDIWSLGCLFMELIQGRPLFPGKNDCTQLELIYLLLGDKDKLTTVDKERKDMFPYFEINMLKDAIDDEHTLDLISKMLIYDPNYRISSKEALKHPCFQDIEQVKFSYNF

Regarding `c1cc(-c2ccc(CN3CCCCC3)cc2)cc(-c2nc3ccccc3[nH]2)c1`, the growth inhibition in test [1] was 79% (active); in test [4] it was 101% (active). Further, the inhibition is 39% in test [2] and 5% in test [3]. For the same compound, the outcome in test [5], in test [6], in test [7] and in test [8] was inactive.
For the compound `Cc1cccc(Cn2nc(-c3ccccc3)c(N3CCCCC3)cc2=O)c1`, the values for the growth inhibition in test [1] and in test [4] were -2% and 98% (active), respectively. The inhibition in test [2] is 29%; in test [3] it was 0%. Moreover, the result in test [5], in test [6], in test [7] and in test [8] was inactive.
As for `O=C(Cc1ccc(Cl)cc1)NC1CCN(c2ccnc3cc(Cl)ccc23)C1` (stereo not given), the values for the growth inhibition in test [1] and in test [4] were 99% (active) and 82% (active), respectively. The inhibition in test [2] is 13%; in test [3], -3%. Further, the result in test [5], in test [6], in test [7] and in test [8] was inactive.
Take `O=C(NCc1ccc(F)cc1)c1cnc(N2CCN(c3ccncc3)CC2)c(Cl)c1`: the growth inhibition in test [1] is 44%; in test [4] it was 98% (active). Further, the inhibition is 30% in test [2] and 2% in test [3]. The outcome in test [5], in test [6], in test [7] and in test [8] was inactive.
As to `Cc1cc(NCCC(=O)Nc2ccccc2)nc(NCCc2cccnc2)n1`, the figures for the growth inhibition in test [1] and in test [4] were 4% and 84% (active), respectively. The inhibition in test [2] is -1%; in test [3], -2%. Also, the outcome in test [5], in test [6], in test [7] and in test [8] was inactive.
Take `Cc1cccc2c3c([nH]c12)C1(CCN(CCc2ccccc2)CC1)NC(C(=O)NCc1ccccc1)C3` (stereo not given): the growth inhibition is 52% (active) in test [1] and 86% (active) in test [4]. The inhibition in test [2] was 10%; in test [3], -9%. The outcome in test [5], in test [6], in test [7] and in test [8] was inactive.
With `CN(C)CCCNc1ncnc2c1[nH]c1ccc(Cl)cc12`, the values for the growth inhibition in test [1] and in test [4] were 3% and 99% (active), respectively. Also, the inhibition in test [2] and in test [3] was 2% in each case. In addition, the result in test [5], in test [6], in test [7] and in test [8] was inactive.
For `NC(N)=Nc1ccc(Cc2ccc(N=C(N)N)cc2)cc1`, the figures for the growth inhibition in test [1] and in test [4] were 94% (active) and 93% (active), respectively. The inhibition in test [2] was 35%; in test [3], -1%. Moreover, the outcome in test [5], in test [6], in test [7] and in test [8] was inactive.
Consider `Nc1c2nc(-c3c(F)cccc3Cl)[nH]c(=O)c2nc(=O)n1-c1ccccc1`, for which the growth inhibition in test [1] was 0%; in test [4] it was 95% (active). For the same compound, the values for the inhibition in test [2] and in test [3] were 52% (active) and 2%, respectively. For the same compound, the outcome in test [5], in test [6], in test [7] and in test [8] was inactive.
Regarding `Cc1cc(C)c2oc(-c3cccc(NC(=O)c4ccc([N+](=O)[O-])o4)c3C)nc2c1`, the results for the growth inhibition in test [1] and in test [4] were 67% (active) and 90% (active), respectively. Besides, the inhibition in test [2] was -1%; in test [3], 0%. Also, the outcome in test [5], in test [6], in test [7] and in test [8] was inactive.
Regarding `Cn1cnc(CCNC(=O)c2ccc(-c3cccc(-c4nc5ccc(C(F)(F)F)cc5[nH]4)c3)cc2)c1`, the results for the growth inhibition in test [1] and in test [4] were 93% (active) and 101% (active), respectively. For the same compound, the inhibition was 25% in test [2] and 3% in test [3]. Further, the outcome in test [5], in test [6], in test [7] and in test [8] was inactive.
Consider `Cc1cc(NN=Cc2ccccn2)c2cc(C(F)(F)F)ccc2n1`, for which the growth inhibition in test [1] is 100% (active); in test [4] it was 102% (active). Also, the inhibition in test [2] is -10%; in test [3], -4%. The outcome in test [5], in test [6], in test [7] and in test [8] was inactive.
Turning to `ON=C1c2cc(OCCN3CCCCC3)c(Cl)cc2-c2cc(Cl)c(OCCN3CCCCC3)cc21`, the growth inhibition in test [1] is 98% (active); in test [4], 97% (active). The results for the inhibition in test [2] and in test [3] were 99% (active) and 5%, respectively. The outcome in test [5], in test [6], in test [7] and in test [8] was inactive.
In the case of `N#Cc1ccc2nc(-c3ccccc3)[nH]c2c1`, the growth inhibition in test [1] was 1%; in test [4], 95% (active). In addition, the figures for the inhibition in test [2] and in test [3] were 7% and -1%, respectively. The result in test [5], in test [6], in test [7] and in test [8] was inactive.
Regarding `Cc1cccc(CNc2nc(C)cc(NCCC(=O)Nc3ccccc3)n2)c1`, the growth inhibition was 54% (active) in test [1] and 101% (active) in test [4]. Besides, the values for the inhibition in test [2] and in test [3] were 15% and -3%, respectively. The outcome in test [5], in test [6], in test [7] and in test [8] was inactive.
`Oc1ccc(CCNc2nc(NCc3ccccc3-c3ccc(C(F)(F)F)cc3)nc(N3CCNCC3)n2)cc1`: the growth inhibition in test [1] was 53% (active); in test [4] it was 97% (active). Besides, the inhibition in test [2] was 17%; in test [3], 8%. Besides, the outcome in test [5], in test [6], in test [7] and in test [8] was inactive.
Regarding `COc1cccc(OC)c1C(=O)Nc1cccc(-c2nn3ccccc3c2-c2ccnc(Nc3cccc(F)c3)n2)c1`, the growth inhibition in test [1] was 38%; in test [4] it was 95% (active). Also, the inhibition in test [2] was 3%; in test [3], 8%. Moreover, the result in test [5], in test [6], in test [7] and in test [8] was inactive.
For the compound `COc1ccc2nccc([C@@H](O)CN3CCC(NC(=O)c4cc5c(Cl)cc(Cl)cc5[nH]4)CC3)c2c1`, the growth inhibition in test [1] is 98% (active); in test [4] it was 100% (active). Moreover, the inhibition in test [2] was 22%; in test [3] it was -3%. In addition, the outcome in test [5], in test [6], in test [7] and in test [8] was inactive.
With `N=c1n(Cc2ccccc2)c2ccccc2n1CC(O)c1ccc(Cl)cc1` (stereo not given), the growth inhibition was 75% (active) in test [1] and 96% (active) in test [4]. Further, the inhibition is 26% in test [2] and -1% in test [3]. In addition, the outcome in test [5], in test [6], in test [7] and in test [8] was inactive.
In the case of `O=C(Nc1ccc2nc(-c3ccc4nc(NC(=O)C5CCCCC5)sc4c3)[nH]c2c1)C1CCCCC1`, the values for the growth inhibition in test [1] and in test [4] were 68% (active) and 100% (active), respectively. Besides, the inhibition in test [2] was 84% (active); in test [3], -9%. Also, the result in test [5], in test [6], in test [7] and in test [8] was inactive.
